# From PubChem BioAssay AID1159580 (chemical genetic matrix, 2015)
# The whole screen tested about 5,500 compounds, of which about 2,000 (36%) were called active. Roughly 18% stayed inconclusive and do not appear here. The list shows a part of the results. Unmarked numbers belong to inactive results. Rule as the data show it: active = normalized growth mostly below about 0.91 (no sharp cut-off); inconclusive = no clear call, values can overlap the other calls; inactive = mostly above about 0.92.
# Assay: chemical genetic growth profiling, strain panel (AID 1159580);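 also: tested at 20 µM; growth read once vehicle control cultures reached saturation at 30 °C; 1 = growth at the plate median or of vehicle wells; lower values mean less growth of the strain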
# Details: growth OD
compound,measurement,setting,value
O=C1c2ccccc2C(=O)c2ccccc21,normalized growth,"S. cerevisiae deletion strains, locus YJR075W, strain HOC1, hits give low values",0.956
same,normalized growth,"S. cerevisiae deletion strains, locus YKL009W, strain mrt4, hits give low values",0.933
same,normalized growth,"S. cerevisiae deletion strains, locus YKL068W, hits give low values",0.986
same,normalized growth,"S. cerevisiae deletion strains, locus YKL085W, strain MDH1 (second series), hits give low values",0.97
same,normalized growth,"S. cerevisiae deletion strains, locus YKL085W, strain MDH1, hits give low values",0.97
same,normalized growth,"S. cerevisiae deletion strains, locus YKL160W, strain elf1, hits give low values",0.986
same,normalized growth,"S. cerevisiae deletion strains, locus YKL190W, strain CNB1, hits give low values",0.98
same,normalized growth,"S. cerevisiae deletion strains, locus YKR001C, strain vps1, hits give low values",0.972
same,normalized growth,"S. cerevisiae deletion strains, locus YKR026C, strain gcn3, hits give low values",1
same,normalized growth,"S. cerevisiae deletion strains, locus YKR091W, strain srl3, hits give low values",1
same,normalized growth,"S. cerevisiae deletion strains, locus YLL001W, strain dnm1, hits give low values",1.01
same,normalized growth,"S. cerevisiae deletion strains, locus YLL026W, hits give low values",0.993
same,normalized growth,"S. cerevisiae deletion strains, locus YLL041C, strain sdh2, hits give low values",0.993
same,normalized growth,"S. cerevisiae deletion strains, locus YLR027C, strain aat2, hits give low values",0.999
same,normalized growth,"S. cerevisiae deletion strains, locus YLR039C, strain RIC1, hits give low values",0.765
same,normalized growth,"S. cerevisiae deletion strains, locus YLR058C, strain SHM2, hits give low values",0.988
same,normalized growth,"S. cerevisiae deletion strains, locus YLR102C, strain apc9, hits give low values",0.989
same,normalized growth,"S. cerevisiae deletion strains, locus YLR113W, strain HOG1, hits give low values",1.1
same,normalized growth,"S. cerevisiae deletion strains, locus YLR221C, strain rsa3, hits give low values",0.969
same,normalized growth,"S. cerevisiae deletion strains, locus YLR258W, strain gsy2, hits give low values",0.993
same,normalized growth,"S. cerevisiae deletion strains, locus YLR262C, strain YPT6 (second series), hits give low values",0.96
same,normalized growth,"S. cerevisiae deletion strains, locus YLR262C, strain YPT6, hits give low values",0.71
same,normalized growth,"S. cerevisiae deletion strains, locus YLR268W, strain sec22, hits give low values",0.974
same,normalized growth,"S. cerevisiae deletion strains, locus YLR320W, strain mms22, hits give low values",0.903
same,normalized growth,"S. cerevisiae deletion strains, locus YLR330W, strain CHS5, hits give low values",0.993
same,normalized growth,"S. cerevisiae deletion strains, locus YLR342W, strain FKS1 (second series), hits give low values",0.938
same,normalized growth,"S. cerevisiae deletion strains, locus YLR342W, strain FKS1, hits give low values",1.01
same,normalized growth,"S. cerevisiae deletion strains, locus YLR357W, strain rsc2, hits give low values",0.976
same,normalized growth,"S. cerevisiae deletion strains, locus YLR370C, strain arc18, hits give low values",0.994
same,normalized growth,"S. cerevisiae deletion strains, locus YLR371W, strain rom2, hits give low values",0.975
same,normalized growth,"S. cerevisiae deletion strains, locus YLR384C, strain iki3, hits give low values",0.994
same,normalized growth,"S. cerevisiae deletion strains, locus YLR418C, strain cdc73, hits give low values",1.01
same,normalized growth,"S. cerevisiae deletion strains, locus YML016C, strain PPZ1, hits give low values",0.992
same,normalized growth,"S. cerevisiae deletion strains, locus YML032C, strain rad52, hits give low values",0.976
same,normalized growth,"S. cerevisiae deletion strains, locus YML120C, strain ndi1, hits give low values",1.01
same,normalized growth,"S. cerevisiae deletion strains, locus YML124C, strain tub3, hits give low values",0.989
same,normalized growth,"S. cerevisiae deletion strains, locus YMR058W, strain fet3, hits give low values",0.948
same,normalized growth,"S. cerevisiae deletion strains, locus YMR078C, strain ctf18, hits give low values",0.995
same,normalized growth,"S. cerevisiae deletion strains, locus YMR125W, strain sto1, hits give low values",1.08
same,normalized growth,"S. cerevisiae deletion strains, locus YMR129W, hits give low values",0.996
same,normalized growth,"S. cerevisiae deletion strains, locus YMR205C, strain PFK2, hits give low values",1.03
same,normalized growth,"S. cerevisiae deletion strains, locus YMR223W, strain ubp8, hits give low values",0.963
same,normalized growth,"S. cerevisiae deletion strains, locus YMR231W, strain pep5, hits give low values",0.998
same,normalized growth,"S. cerevisiae deletion strains, locus YMR263W, strain SAP30, hits give low values",0.97
same,normalized growth,"S. cerevisiae deletion strains, locus YMR307W, strain GAS1, hits give low values",0.804
same,normalized growth,"S. cerevisiae deletion strains, locus YNL067W, strain RPL9B, hits give low values",0.964
same,normalized growth,"S. cerevisiae deletion strains, locus YNL071W, strain lat1, hits give low values",0.955
same,normalized growth,"S. cerevisiae deletion strains, locus YNL128W, strain TEP1, hits give low values",0.946
same,normalized growth,"S. cerevisiae deletion strains, locus YNL153C, strain GIM3, hits give low values",1
same,normalized growth,"S. cerevisiae deletion strains, locus YNL183C, strain NPR1, hits give low values",0.961
same,normalized growth,"S. cerevisiae deletion strains, locus YNL209W, strain ssb2, hits give low values",0.978
same,normalized growth,"S. cerevisiae deletion strains, locus YNL233W, strain BNI4, hits give low values",0.995
same,normalized growth,"S. cerevisiae deletion strains, locus YNL248C, strain rpa49, hits give low values",0.837 (active)
same,normalized growth,"S. cerevisiae deletion strains, locus YNL250W, strain rad50, hits give low values",0.974
same,normalized growth,"S. cerevisiae deletion strains, locus YNL271C, strain bni1, hits give low values",0.978
same,normalized growth,"S. cerevisiae deletion strains, locus YNL298W, strain CLA4, hits give low values",0.975
same,normalized growth,"S. cerevisiae deletion strains, locus YNL307C, strain MCK1, hits give low values",0.971
same,normalized growth,"S. cerevisiae deletion strains, locus YNL322C, strain KRE1 (second series), hits give low values",1.03
same,normalized growth,"S. cerevisiae deletion strains, locus YNL322C, strain KRE1, hits give low values",0.987
same,normalized growth,"S. cerevisiae deletion strains, locus YNR049C, strain mso1, hits give low values",0.995
same,normalized growth,"S. cerevisiae deletion strains, locus YNR052C, strain pop2, hits give low values",0.99
same,normalized growth,"S. cerevisiae deletion strains, locus YOL006C, strain TOP1, hits give low values",0.97
same,normalized growth,"S. cerevisiae deletion strains, locus YOL012C, strain htz1",0.796
same,normalized growth,"S. cerevisiae deletion strains, locus YOL147C, strain pex11, hits give low values",1.01
same,normalized growth,"S. cerevisiae deletion strains, locus YOR001W, strain rrp6, hits give low values",0.991
same,normalized growth,"S. cerevisiae deletion strains, locus YOR061W, strain CKA2, hits give low values",0.988
same,normalized growth,"S. cerevisiae deletion strains, locus YOR069W, strain VPS5, hits give low values",1.01
same,normalized growth,"S. cerevisiae deletion strains, locus YOR070C, strain gyp1, hits give low values",0.996
same,normalized growth,"S. cerevisiae deletion strains, locus YOR080W, strain dia2, hits give low values",1.01
same,normalized growth,"S. cerevisiae deletion strains, locus YOR083W, strain WHI5, hits give low values",0.963
same,normalized growth,"S. cerevisiae deletion strains, locus YOR106W, strain vam3, hits give low values",0.945
same,normalized growth,"S. cerevisiae deletion strains, locus YOR136W, strain idh2, hits give low values",0.985
same,normalized growth,"S. cerevisiae deletion strains, locus YOR144C, strain elg1, hits give low values",0.992
same,normalized growth,"S. cerevisiae deletion strains, locus YOR184W, strain ser1, hits give low values",0.942
same,normalized growth,"S. cerevisiae deletion strains, locus YOR231W, strain MKK1, hits give low values",1.02
same,normalized growth,"S. cerevisiae deletion strains, locus YOR265W, strain rbl2, hits give low values",0.993
same,normalized growth,"S. cerevisiae deletion strains, locus YOR270C, strain vph1, hits give low values",0.804
same,normalized growth,"S. cerevisiae deletion strains, locus YOR290C, strain snf2, hits give low values",0.973
same,normalized growth,"S. cerevisiae deletion strains, locus YOR316C, strain cot1, hits give low values",0.996
same,normalized growth,"S. cerevisiae deletion strains, locus YPL051W, strain arl3, hits give low values",0.926
same,normalized growth,"S. cerevisiae deletion strains, locus YPL055C, strain LGE1, hits give low values",0.9
same,normalized growth,"S. cerevisiae deletion strains, locus YPL078C, strain atp4, hits give low values",0.96
same,normalized growth,"S. cerevisiae deletion strains, locus YPL106C, strain sse1, hits give low values",0.954
same,normalized growth,"S. cerevisiae deletion strains, locus YPL240C, strain hsp82, hits give low values",0.995
same,normalized growth,"S. cerevisiae deletion strains, locus YPL241C, strain CIN2, hits give low values",0.953
same,normalized growth,"S. cerevisiae deletion strains, locus YPL256C, strain CLN2, hits give low values",1.08
same,normalized growth,"S. cerevisiae deletion strains, locus YPR119W, strain clb2, hits give low values",0.996
same,normalized growth,"S. cerevisiae deletion strains, locus YPR141C, strain kar3, hits give low values",0.99
same,normalized growth,"S. cerevisiae deletion strains, locus YPR163C, strain tif3, hits give low values",0.996
same,normalized growth,"S. cerevisiae deletion strains, locus YPR167C, strain met16, hits give low values",1
same,normalized growth,"S. cerevisiae deletion strains, strain wtn01, hits give low values",0.988
same,normalized growth,"S. cerevisiae strains, strain wild type, hits give low values",0.995
